Assay results published in PubChem BioAssay AID686979 (National Center for Advancing Translational Sciences (NCATS), 2013).
Out of some 420,000 compounds screened, about 50,000 (12%) were called active. Inconclusive results (about 26%) are left out. The sample holds actives, similar compounds and a random draw of the others, so the mix is not that of the screen. Unmarked numbers belong to inactive results. The call rests on the fitted dose curve; in most records, active means well fitted inhibition curve with a large enough effect; inconclusive means small, poorly fitted or top-dose-only effect; inactive means flat fitted curve, though single readings scatter. Where a SMILES comes first, the peptide text is derived from it. Bridges are numbered along the chain shown (N, C = ends). [ ]: non-standard residue; d: D form. The star is where a group is joined. X4 = CC[C@H](C)CCCCC(=O)*; Dab = NCC[C@H](N)C(=O)O
On the % scale 0 is the no-effect control and ±100 the full control effect; potency means the concentration at half of the fitted maximal effect.

Experiment: qHTS for Inhibitors of human tyrosyl-DNA phosphodiesterase 1 (TDP1): qHTS in cells in presence of CPT; further: nearly all actives have a fitted effect of over 55% in size
Conditions: chicken DT40 Tdp1-/-;hTDP1 cells + 20 nM CPT, ATP luminescence, 48 h; series mostly up to 46.2 µM; activity change, negative = growth inhibition: at the top concentration
In short: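 Chicken DT40 Tdp1-/- cells stably complemented with human TDP1 were seeded at 400 cells/well in medium containing 20 nM camptothecin, exposed to pin-transferred compounds, and grown at 37 °C for at least 48 hr. Viability was read as ATP luminescence.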
In the case of `COc1ccc(N(Cc2ccccc2)S(=O)(=O)c2cccc(C(=O)O)c2)cc1`, the “activity change, negative = growth inhibition” value is reported as -6.42%. In the case of `O=C(NCC1CCCO1)c1cc(-c2ccccc2)nc2ccccc12` (stereo not drawn), the “activity change, negative = growth inhibition” value is reported as -17%. In the case of `COCCCNC(=O)[C@H]1N2C(=O)c3ccccc3C2SC1(C)C` (stereo partly drawn), the “activity change, negative = growth inhibition” value is reported as 7.26%. In the case of `COc1ccc(OC)c(CN2CCN(C(=O)CNC(=O)c3cc(C)cc(C)c3)CC2)c1`, the “activity change, negative = growth inhibition” value is reported as -27.7%. For `Cc1ccc2nsnc2c1S(=O)(=O)N1CCCC1C(=O)O` (stereo not drawn), the “activity change, negative = growth inhibition” value was 7.53%. In the case of `CSc1ncccc1C(=O)Nc1ccc2c(c1)OCO2`, the “activity change, negative = growth inhibition” value is reported as -7.18%. In the case of `COc1cccc(C2Nc3cccc4cccc(c34)N2)c1`, the “activity change, negative = growth inhibition” value is reported as -4.51%. For `Cc1cccc(C(=O)Nc2nnc(S(=O)(=O)N3CCCCCC3)s2)c1`, the “activity change, negative = growth inhibition” value was -4.12%. With `COc1ccc(NC(=O)COC(=O)c2n[nH]c3ccccc23)c(OC)c1` the “activity change, negative = growth inhibition” value was -22.8%. In the case of `Cc1ccc(NC(=O)CCCNC(=O)c2ccc(Cl)cc2)cc1S(=O)(=O)N1CCOCC1`, the “activity change, negative = growth inhibition” value is reported as -28.1%. With `CC(=O)Nc1cccc(C(=O)OCN2C(=O)c3ccccc3C2=O)c1` the “activity change, negative = growth inhibition” value was 0.81%. With `COc1ccccc1CN1CC2(CCN(S(=O)(=O)c3ccccc3)CC2)C1` the “activity change, negative = growth inhibition” value was -28.8%. With `CC(C)[C@H](NC(=O)c1ccccc1F)C(=O)Nc1cccc(S(=O)(=O)N2CCOCC2)c1` the “activity change, negative = growth inhibition” value was -19.6%. With `CC(C)[C@H](NC(=O)N1CC(=O)Nc2ccccc21)C(=O)N[C@@H](Cc1c[nH]c2ccccc12)C(=O)O` the “activity change, negative = growth inhibition” value was 8.26%. With `CC[C@H](C)CCCCC(=O)N[C@@H](CCN)C(=O)N[C@H](C(=O)N[C@@H](CCN)C(=O)N[C@H]1CCNC(=O)[C@H]([C@@H](C)O)NC(=O)[C@H](CCN)NC(=O)[C@H](CCN)NC(=O)[C@H](CC(C)C)NC(=O)[C@@H](CC(C)C)NC(=O)[C@H](CCN)NC1=O)[C@@H](C)O` (X4-[Dab]T[Dab][Dab][Dab][dL]L[Dab][Dab]T; lactam 4-C) the “activity change, negative = growth inhibition” value was 7.64%. For `Cn1c(=O)c(=O)n(C)c2cc(S(=O)(=O)CCC(=O)N3CCCCC3)ccc21`, the “activity change, negative = growth inhibition” value was -16.2%. For `COc1ccccc1-n1ccnc(SCC(=O)NC2CCCCC2)c1=O`, the “activity change, negative = growth inhibition” value was -22.8%. In the case of `COc1cccc(CNC(=O)CSc2c3c(nc4cc(Cl)ccc24)CCCC3)c1`, the Potency is reported as 23.1 µM (active). In the case of `COCCNc1nc(N)c([N+](=O)[O-])c(N2CCCCCC2)n1`, the “activity change, negative = growth inhibition” value is reported as 11.3%. With `C#CC(C)(C)NC(=O)CSc1nc2c(c(=O)n(C)c(=O)n2C)n1CCCC` the “activity change, negative = growth inhibition” value was -13%. For `CCCNC(=O)C(CC)n1nc(CC)n2c(cc3oc(C)cc32)c1=O` (stereo not drawn), the Potency was 25.9 µM (active). In the case of `COc1ccc(/C(=N\O)c2nccc3cc(OC)c(OC)cc23)cc1OC`, the “activity change, negative = growth inhibition” value is reported as -17.8%. For `COc1cc(OC)cc(-c2c(C#Cc3ccsc3)c3cc(-c4ccc(OC)cc4F)ccc3n2C)c1`, the “activity change, negative = growth inhibition” value was -8.28%. For `CC(C)Cc1cc(C(=O)NCCc2ccccc2)no1`, the “activity change, negative = growth inhibition” value was -26.4%. For `Cc1ccccc1S(=O)(=O)N1[C@@H](c2cccc(Cl)c2)C(C(=O)OC(C)(C)C)=CC[C@H]1c1ccc(Cl)cc1`, the Potency was 20.6 µM (active). For `Cc1cccc(C(=O)Nc2ccc(C(=O)N/N=C/c3cccc(C)n3)cc2)c1`, the “activity change, negative = growth inhibition” value was -21.6%. With `C[C@H]1CN([C@@H](C)CO)C(=O)CCCn2cc(nn2)CO[C@@H]1CN(C)S(=O)(=O)c1cccc(C#N)c1` the “activity change, negative = growth inhibition” value was 24.7%. For `CCOC(=O)c1c(NC(=O)c2cc(-c3ccc(Cl)cc3)on2)sc2c1CCCC2`, the “activity change, negative = growth inhibition” value was -18.6%. For `O=C(CCn1c(=O)[nH]c2ccccc2c1=O)NCCCN1CCN(c2cccc(Cl)c2)CC1`, the Potency was 20.6 µM (active). With `c1ccc(-c2cc(-c3nnc4sc(-c5ccccn5)nn34)[nH]n2)cc1` the Potency was 11.6 µM (active). In the case of `CCOc1ccc(NC(=O)CSc2c3c(nc4ccccc24)CCCC3)cc1`, the Potency is reported as 16.4 µM (active). In the case of `C[C@]12CCC(=O)C=C1C=CC1C2CC[C@@]2(C)C1CC[C@@]21CCC(=O)O1` (stereo partly drawn), the Potency is reported as 20.6 µM (active). For `CCN(CC)c1ccc(C2C(C(N)=O)=C(C)Nc3nc(SCc4ccccc4)nn32)cc1` (stereo not drawn), the “activity change, negative = growth inhibition” value was -2.6%. For `CCC1(C2CCN(C(=O)c3cccc(F)c3F)CC2)NC(=O)N(CCc2scnc2C)C1=O` (stereo not drawn), the “activity change, negative = growth inhibition” value was 9.29%. With `Cc1ccc(NC(=O)C(C)Sc2nnc(C3CC3)n2C2CC2)cc1S(=O)(=O)N1CCOCC1` (stereo not drawn) the “activity change, negative = growth inhibition” value was -20.8%. In the case of `CC1(C(=O)NS(=O)(=O)c2ccccc2)CCN1C(=O)Cc1ccc(-c2ccccc2)cc1` (stereo not drawn), the “activity change, negative = growth inhibition” value is reported as -7.34%. For `CC1(C(=O)O)CCCN(C(=O)/C=C/c2ccccc2)C1` (stereo not drawn), the “activity change, negative = growth inhibition” value was 6.06%. In the case of `CSc1ccc(Cl)c(C(=O)OCC(=O)N2CCNC2=O)c1`, the “activity change, negative = growth inhibition” value is reported as -1.63%. In the case of `Cc1ccc(CNCc2ccc3c(c2)OCO3)c(C)c1`, the “activity change, negative = growth inhibition” value is reported as 20.3%. With `COc1ccc(C(C)C)cc1-c1ccc2nncn2c1` the “activity change, negative = growth inhibition” value was -1.77%. With `CC(C)C1C(=O)N(Cc2cn(CCC3OCCO3)nn2)CCS(=O)(=O)N1Cc1ccc(-c2ccccc2C(F)(F)F)cc1` (stereo not drawn) the Potency was 13 µM (active). With `CN(Cc1ccc(C(F)(F)F)cc1)C(=O)[C@H]1O[C@@H](n2cnc3c(N)ncnc32)[C@H](O)[C@@H]1O` the “activity change, negative = growth inhibition” value was -2.52%. With `CCOC(=O)CCCNC(=O)CN1C(=O)NC(CCc2ccccc2)C1=O` (stereo not drawn) the “activity change, negative = growth inhibition” value was 5.72%. With `CCOc1ncccc1C(=O)NNC(=O)c1cccc(S(=O)(=O)Nc2ccccc2OC)c1` the “activity change, negative = growth inhibition” value was -0.192%. With `Cc1c(Cl)cccc1NC(=O)C(=O)NCCc1csc2nc(-c3ccccc3F)nn12` the Potency was 18.4 µM (active). In the case of `Cc1csc(NC(=O)c2ccc(-c3ccc(Cl)cc3Cl)o2)n1`, the Potency is reported as 9.2 µM (active). With `CS(=O)(=O)N1CCC(C(=O)N2CCN(c3ccccc3)CC2)CC1` the “activity change, negative = growth inhibition” value was -15.5%. For `COc1ccc(NC(=O)c2cc3cc(C)ccc3n2C)cc1`, the “activity change, negative = growth inhibition” value was -22.3%.
